Substitutions are numbered along the chain they refer to. The full ranking holds about 5,800 sequences; the median of “enrichment r” is about 0.68, and the highest 2% start at about 11. Many of the other results were omitted from the sample, so the highest values are more common in it than they were.
T1: UNK ZnF1-6 (called full-length) (human, UniProt Q9C0B0 30-357)
T1 sequence: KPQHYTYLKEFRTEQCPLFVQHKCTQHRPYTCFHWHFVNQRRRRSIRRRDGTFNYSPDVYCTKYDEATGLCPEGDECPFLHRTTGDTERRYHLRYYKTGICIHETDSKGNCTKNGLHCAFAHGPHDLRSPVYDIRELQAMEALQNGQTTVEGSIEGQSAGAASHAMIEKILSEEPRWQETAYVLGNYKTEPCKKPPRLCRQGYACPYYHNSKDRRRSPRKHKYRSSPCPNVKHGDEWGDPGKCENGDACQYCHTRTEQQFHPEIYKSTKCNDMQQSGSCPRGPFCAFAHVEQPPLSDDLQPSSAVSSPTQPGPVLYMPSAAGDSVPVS

B1: chr17:15565482:15566353:-|three_prime_utr|ENSG00000241322|control|control|control (ssRNA)
RNA: GGGAGUUCUACAGUCCGACGAUCCACCCAAAGAAAAAGUCUUGGAAAAUCCCUAUGUCACCUGACCAAUUCCUCCUGACUGUUAGCGCCCUGCAGCACGCCCGUAAUUCCGGGGAAUUUGCCUAUCCCUGUAGGCCCCAAACACAACAGAGGAUUGAGCAUCA
B2: chr16:58599380:58599482:-|5pUTR|ENSG00000125107|unk|FALSE|unique (ssRNA)
RNA: GGGAGUUCUACAGUCCGACGAUCCAGAACAGAGUAAGACCCCUGGUAAAGAAGAACUGAAGAUAUUAUACAGAUACCAGAUAUAGCCUAAUUACAAAGAAAGCAUUAACCUGCCUCUGAGGUGACUAAAGGGGAAUAAUGGUGCAACAGAGGAUUGAGCAUCA
B3: chr12:108645191:108645284:-|3pUTR|ENSG00000110880|msi1_unk|total|mutant (ssRNA)
RNA: GGGAGUUCUACAGUCCGACGAUCUCUUUUUUUUUUUUUUUUUUUAAGCCAUGACAUCCCAGAAGAGGACAGUGAAUUACUCCCCGGUCGGCUCUUACCGAGUGGCCACCGUGUUCUGUCAAAACACUUGCUUCCAUUUUCAGACAACAGAGGAUUGAGCAUCA
B4: chr8:23842113:23842214:-|3pUTR|ENSG00000159167|msi1|total|mutant (ssRNA)
RNA: GGGAGUUCUACAGUCCGACGAUCACUUCCGACAUUUUUGUGCCAUUAUAUUUGCAUUAUGUAUUUAUAAUUUAAAUGAUAUUCCGGUUUUUGGCUGAGUACUGGAAUAAACAGUGAGCAUAUCUGGUAUAUGUCAUUAUUUAUCAACAGAGGAUUGAGCAUCA
B5: chr1:202941098:202941199:-|3pUTR|ENSG00000159346|msi1_unk|total|mutant (ssRNA)
RNA: GGGAGUUCUACAGUCCGACGAUCCCUCCCUUACCCCCAUCCUUAACUUUGUAUCCUGGCUUAUAACAGGCCAUCCAUUUUUGCCGCACACUUUUCAAAAACAAUUAUAUACCCUGGUCCCAUCUUUCCCGGGCCUGGAUCUGCCAACAGAGGAUUGAGCAUCA
B6: chr9:74692981:74693082:+|3pUTR|ENSG00000198963|unk|total|mutant (ssRNA)
RNA: GGGAGUUCUACAGUCCGACGAUCUUUUAUAUUACUUCCGAAUGUAACCGGUUUUUGUCCUUAUUUUAUGUCCUGUAAAUUAUCCGUUCAAUACUGUCCGCAUUCCCGGAUAAUGCACACAUGAUUUCUGAAUGUUUUCUGUAACAACAGAGGAUUGAGCAUCA
B7: chr6:149889094:149889339:-|three_prime_utr|ENSG00000164520|control|control|control (ssRNA)
RNA: GGGAGUUCUACAGUCCGACGAUCGGCAGCUCCCUUUAAAGGUCAAAAGCCUUCCCUGUGUGGGUGUCAGUGUGUGUGUGCGAUAGAAAAUUUGAUUGACUUCUCCGUGGGCUUCCUGUCUGGAGAGUCAGUGAUGGCUAUAAGCAACAGAGGAUUGAGCAUCA
B8: ENSG00000198589:be:win_1801|CDS|ENSG00000198589|bound_else_gene|NA|bound_elsewhere_windowed (ssRNA)
RNA: GGGAGUUCUACAGUCCGACGAUCACAGUCAACAUAUAUAACACCAUUCGGAGAGUUGGAACAGUGCUUCUCAUCAUGCACACGCUGAAGUACUACUACUGGGCAGUGAAUCCUCAGGAUCGAAGUGGUAUCACCCCAAAAGGACAACAGAGGAUUGAGCAUCA
B9: chr21:18281039:18281221:-|CDS|ENSG00000154646|control|control|control (ssRNA)
RNA: GGGAGUUCUACAGUCCGACGAUCACCUCUCCUCAAACAGUCCCUCGAUUAAUAGAUGAAAUUGUCAUAAACCCUCAUUACAAUAGGCGAAGAAAGGACAACGACAUUGCCAUGAUGCAUCUGGAAUUUAAAGUGAAUUACACACAACAGAGGAUUGAGCAUCA
B10: ENSG00000136451:be:win_1001|CDS|ENSG00000136451|bound_else_gene|NA|bound_elsewhere_windowed (ssRNA)
RNA: GGGAGUUCUACAGUCCGACGAUCACCAAAAGCAGCAGCAGCAGCAGCAGCAGCAGCAGCAGCAGCAGCAACAACAACAACAACAACAUGUGACAAGCUGGCCAGGGAAGCAAGUAGAAACACUGAGACUGUGGGAAGAAGCUGCAACAGAGGAUUGAGCAUCA
B11: chr2:206311781:206311882:+|3pUTR|ENSG00000204186|unk|FALSE|unique (ssRNA)
RNA: GGGAGUUCUACAGUCCGACGAUCUAGUGUUUAGAGUCCUUUCAUUUUAAGAUUCAGAAACAGCCUUUGUCCAACAUUUUCUGUAGAAGAACUUCAUCUUAAUUUAUGUCACAAAAUAAUUUAGCACCGUAUAUAGAAUUUUGUCAACAGAGGAUUGAGCAUCA
B12: chr12:76029359:76029534:-|3pUTR|ENSG00000139289|msi1|FALSE|unique (ssRNA)
RNA: GGGAGUUCUACAGUCCGACGAUCAGAAGUUUAAAAAGCUAAAAGUUAAAAAUGGUGUAAUUAUGAAAAUCUAACACUCAAGAUAGUUUCUAAAAGGAAAUCAGUAGUUAAGGAUACCUGAUUUCAAAAUAUUUAAAGCAUAACCAACAGAGGAUUGAGCAUCA
B13: chr11:74334375:74334476:-|3pUTR|ENSG00000165434|msi1|FALSE|unique (ssRNA)
RNA: GGGAGUUCUACAGUCCGACGAUCUUUUUGUUUUAUUUUUAAAAUGUGUAAAACAUCUUUUGUUUUAUAUGCUUUUAAGAAUGUAGAUUGUAAUUUAGGAAAUGGCAUAUAUUCUGCAAAGUGGUAUAAUGUUGUAUAUAUGAACAACAGAGGAUUGAGCAUCA
B14: chr5:52955293:52955406:+|3pUTR|ENSG00000213949|unk|total|mutant (ssRNA)
RNA: GGGAGUUCUACAGUCCGACGAUCUACCAACCAGUGUGAGCUGACUUCAGCACACCACUGAGACAGAUUACACGACCGACAGACCGACCGACCGACCGACCGACCGACCGACCGACCGACCGACCGAUAUUGACCGAGAACAUGCAACAGAGGAUUGAGCAUCA
B15: ENSG00000198589:be:win_6551|CDS|ENSG00000198589|bound_else_gene|NA|bound_elsewhere_windowed (ssRNA)
RNA: GGGAGUUCUACAGUCCGACGAUCGACGUAUUUCAUUAGCUAGUCCACGUCAGCUUUUUAAGGCUUCUAAUAUGACCCAGCGAUGGCAACACAGAGAGAUAUCUAAUUUUGAGUACUUGAUGUUUCUCAACACGAUAGCAGGACCAACAGAGGAUUGAGCAUCA
B16: chr14:103503186:103503248:+|CDS_3pUTR|ENSG00000075413|msi1_unk|FALSE|overlapping (ssRNA)
RNA: GGGAGUUCUACAGUCCGACGAUCUGCUUCCAAAAUUGCCAAUGAGCUAAAGCUGUAACCCAGUGAUUAUGAUGUAAAUUAAGUAGCAAUUAAAGUGUUUUCCUGAACACUGAUGGAAAUGUAUAGAAUAAUAUUUAGGCAAUACAACAGAGGAUUGAGCAUCA
B17: chr2:206311781:206311882:+|3pUTR|ENSG00000204186|unk|total|mutant (ssRNA)
RNA: B11 RNA with U24C, A25C, U31C, A32C, U83C, A84C, U121C, A122C, U133C, A134C
B18: chr5:52955293:52955406:+|3pUTR|ENSG00000213949|unk|FALSE|unique (ssRNA)
RNA: GGGAGUUCUACAGUCCGACGAUCUACCAACCAGUGUGAGCUGACUUCAGCACACCACUGAGACAGAUUACACGAUAGACAGAUAGAUAGAUAGAUAGAUAGAUAGAUAGAUAGAUAGAUAGAUAGAUAUUGAUAGAGAACAUGCAACAGAGGAUUGAGCAUCA
B19: chr16:57253408:57253449:+|3pUTR|ENSG00000102931|msi1_unk|FALSE|overlapping (ssRNA)
RNA: GGGAGUUCUACAGUCCGACGAUCUGUGUGGUAGAUUACUUAUCAGAAAACAUAUAUGUCAUCUCUAGAACGAAGAAAAAGCAUAGUAGUUCAAUUCCCAGUGUGUCCCUUUGAUUUUUUUUUUUUAAUAGUAAAAAUAAGAAUCAACAGAGGAUUGAGCAUCA
B20: chr12:98549714:98549829:+|3pUTR|ENSG00000120802|unk|FALSE|unique (ssRNA)
RNA: GGGAGUUCUACAGUCCGACGAUCGAAGAUGUAUAUUUAGACCAGCACACAAUUUUGAUUUCAAUUAGCCUUAUUCUAAUAUUUAGCUUUUAGAUCUUUCAUACACAUUUUCACGUACUUUGCAAUUGAGACCAGAAAGACUUGCAACAGAGGAUUGAGCAUCA
B21: chr20:53567570:53567671:-|3pUTR|ENSG00000171940|unk|FALSE|unique (ssRNA)
RNA: GGGAGUUCUACAGUCCGACGAUCUCACAAGCUGAGCCAUAUGUACAUAAUCUAGAUUUUGUUUUCAUAGUUUUGCACUUUUAUAGCCUAUUUUUGAAGAUUAACACAUUUGCAAGAUGAUUGACUCAAUCUUUGCCUAAUCCACAACAGAGGAUUGAGCAUCA

The binders below were run against T1, UNK ZnF1-6 (called full-length) (assay: nsRBNS (natural sequence RNA bind-n-seq); RBNS binding buffer (assumed for nsRBNS): 25 mM Tris pH 7.5, 150 mM KCl, 3 mM MgCl2, 0.01% Triton X-100, 500 ug/ml BSA, 20 U/ml SUPERase-In, 4 C; UNK is unkempt and MSI1 is Musashi-1; names of the RNAs are library labels; protein concentration not given here; high values mean tight binding).
In the case of B1, the binding signal is reported as 0.988 enrichment R. B2 gave a binding signal of 0.956 enrichment R. Binder B3 has a binding signal of 4.25 enrichment R. B4 gave a binding signal of 0.575 enrichment R. Work on B5 yielded a binding signal of 2.09 enrichment R. B6 showed a binding signal of 0.468 enrichment R. Work on B7 yielded a binding signal of 0.908 enrichment R. B8 was tested, and the binding signal was 0.542 enrichment R. Work on B9 yielded a binding signal of 0.684 enrichment R. B10 gave a binding signal of 0.905 enrichment R. B11 gave a binding signal of 11.6 enrichment R. In the case of B12, the binding signal is reported as 1.92 enrichment R. Binder B13 has a binding signal of 3.22 enrichment R. B14 gave a binding signal of 0.427 enrichment R. B15 gave a binding signal of 0.548 enrichment R. Binder B16 has a binding signal of 11.1 enrichment R. With B17 the binding signal was 0.453 enrichment R. B18 was tested, and the binding signal was 24.7 enrichment R. For B19, the binding signal was 1.9 enrichment R. B20 was tested, and the binding signal was 32.9 enrichment R. B21 gave a binding signal of 3.86 enrichment R.
